Results: PubChem BioAssay AID588849 (Broad Institute, 2011)
Entries with a potency or affinity are not part of this list. The source made the active and inactive calls. No rule for the calls is given here.

Target: CAAX prenyl protease 2 (Homo sapiens) (UniProt Q9Y256)
Test: inhibition of Ras-converting CAAX protease Rce1 – biochemical, yeast membranes, quenched-peptide fluorescence, cherry-pick, dose response (AID 588849)
Settings: yeast membrane fractions expressing human Rce1, quenched-peptide fluorescence, 4 h; series mostly up to 10 µM

Sequence of CAAX prenyl protease 2 (Homo sapiens) (Q9Y256 whole entry, looked up): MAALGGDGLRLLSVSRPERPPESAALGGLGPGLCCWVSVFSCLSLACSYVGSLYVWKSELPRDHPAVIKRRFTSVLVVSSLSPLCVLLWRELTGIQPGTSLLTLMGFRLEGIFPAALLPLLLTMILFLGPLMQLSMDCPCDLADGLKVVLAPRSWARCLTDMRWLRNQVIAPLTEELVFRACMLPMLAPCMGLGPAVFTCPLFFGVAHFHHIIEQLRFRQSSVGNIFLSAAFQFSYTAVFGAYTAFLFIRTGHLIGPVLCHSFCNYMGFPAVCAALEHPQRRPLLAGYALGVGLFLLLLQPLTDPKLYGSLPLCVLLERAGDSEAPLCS

`CCOc1ccccc1CNC(=O)c1cc2occc2n1C` was tested. Which outcome did it give?
Its outcome is “inactive”.

With `Cc1ccc(-c2nc(SCC(=O)N(C)C3CCS(=O)(=O)C3)[nH]c2-c2ccc(C)cc2)cc1` (configuration not stated) as the molecule, how does the outcome read?
The outcome was “inactive”.

`COc1ccc(-c2nc(CC(=O)O)cs2)cc1OC` was tested. Which outcome did it give?
The outcome was “inactive”.

How did the outcome turn out when `O=S(=O)(c1ccccc1)c1cnn2c(C(F)(F)F)cc(-c3ccc(F)cc3)nc12` was run?
Its outcome is “inactive”.

For `COc1ccc([N+](=O)[O-])cc1CSc1ccccn1`, which outcome is on record?
The outcome was “inactive”.

How did the outcome turn out when `Cc1ccc(-c2cc(-c3ccccc3)c(C#N)c(Br)n2)cc1` was run?
Its outcome is “inactive”.

With `CC(C)c1cccc(OCC(=O)Nc2ccc(S(=O)(=O)Nc3ccccn3)cc2)c1` as the molecule, how does the outcome read?
Its outcome is “inactive”.

Which outcome does the source give for `COCCN1C(=O)/C(=C/c2ccc(Oc3ccc([N+](=O)[O-])cn3)c(OC)c2)SC1=Nc1ccccc1` here?
Its outcome is “inactive”.

`O=C(Nc1ccc(F)cc1)Oc1ccccc1N1CCOCC1` was tested. Which outcome did it give?
Its outcome is “inactive”.

`COc1ccc(S(=O)(=O)N(CC(=O)N2CCCC2)Cc2ccccc2)cc1` was tested. Which outcome did it give?
Its outcome is “inactive”.

How did the outcome turn out when `COc1cc2ccccc2cc1C(=O)N(CCN(C)C)c1nc2ccc(C)cc2s1` was run?
Its outcome is “inactive”.

For `Cc1cc(NS(=O)(=O)c2ccccc2)c([N+](=O)[O-])cc1C`, which outcome is on record?
Its outcome is “inactive”.

How did the outcome turn out when `Cc1nn(CCC(=O)O)c2nc(-c3cccnc3)cc(C(F)(F)F)c12` was run?
The outcome was “inactive”.

`N/C(Cc1ccc([N+](=O)[O-])cc1)=N\OC(=O)c1ccc2ccccc2c1` was tested. Which outcome did it give?
The outcome was “inactive”.

With `CCCn1c(O)c(N=NC(=O)CNC(=O)Cc2ccc(OC)cc2)c2ccccc21` as the molecule, how does the outcome read?
The outcome was “inactive”.

How did the outcome turn out when `O=C(O/N=C\c1ccc(N2CCCCC2)c([N+](=O)[O-])c1)c1cccc(C(F)(F)F)c1` was run?
Its outcome is “inactive”.

Which outcome does the source give for `CCOC(=O)C[n+]1ccc2c([nH]c3ccccc32)c1C` here?
The outcome was “inactive”.
